Rce1 inhib: blocks yeast Ras-converting enzyme. Q03530. yeast membranes, quenched prenylated peptide cleavage fluorescence. calls only. hit rate 0.27% among 290,000. AID 2563;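 active means fall in fluorescence gain of 50% or more versus controls, with final raw signal at or below 3038400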
Target sequence (Q03530 whole entry, looked up): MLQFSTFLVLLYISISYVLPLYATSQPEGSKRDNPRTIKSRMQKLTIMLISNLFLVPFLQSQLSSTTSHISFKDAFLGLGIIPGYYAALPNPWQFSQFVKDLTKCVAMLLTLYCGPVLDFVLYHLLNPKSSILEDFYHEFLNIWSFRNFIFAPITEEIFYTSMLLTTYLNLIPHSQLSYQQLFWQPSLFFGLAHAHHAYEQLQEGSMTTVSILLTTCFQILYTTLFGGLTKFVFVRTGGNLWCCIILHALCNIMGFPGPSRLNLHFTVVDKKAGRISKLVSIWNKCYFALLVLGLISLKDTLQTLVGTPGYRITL
M18AAP inhibitor: PfM18AAP enzyme inhibition; recombinant PfM18AAP, H-Glu-NHMec fluorogenic cleavage; inhibition, % at 7.35 µM; hit rate 1.2% among 290,000; AID 1822;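 active means inhibition above the campaign mean inhibition over all tested compounds plus 3 SD, cut at about 28% in these data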
FID counter: displaces DNA intercalator in HCV helicase counter-screen | DNA fluorescent intercalator displacement, fluorescence | inhibition, % at 7.9 µM | hit rate 0.17% among 290,000 | AID 1845; in the data active means inhibition above about 37%;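 further: higher means more ethidium bromide displaced from hairpin DNA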
Kir21 block: inhibitors of mouse Kir2.1 inward-rectifier potassium channel; HEK293-Kir2.1, FluxOR thallium flux fluorescence; hits give low values; hit rate 0.85% among 310,000; B-score at 10 µM; P35561; AID 1672;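 active means fluorescence ratio B-score at or below minus 3 SD of library scores, with starting-brightness B-score within 2 SD, cut at about -4.2 in these data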;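 further: channel flux triggered by added potassium and thallium sulfate stimulus; B-score of peak minus minimum fluorescence over baseline after thallium stimulus; more negative B-score means stronger Kir2.1 block with less thallium influx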
Of the large screens only hits and unclear results are named; the others gave an inactive call. A selection: hits, their analogues and other compounds. The true share with any hit is near 2.3%.

O=C(CN(C1CCCCC1)C1CCCCC1)N1CCc2ccccc2C1	Rce1 inhib active
OCCN1CCN(c2nc(-c3ccccc3)nc3c2oc2ccccc23)CC1	FID counter 43
CCOc1cc(CNC2CCCC2)ccc1OCc1ccccc1Cl	Rce1 inhib active, Kir21 block -4.4
CCN(CC)CCCNC(=O)C1c2ccccc2Oc2ccccc21	none
O=S(=O)(Nc1ncn[nH]1)c1ccc(Cl)cc1	M18AAP inhibitor 59
Cc1ccc(NC(=O)N2CCCN(Cc3ccc(F)cc3)C2)cc1C	Kir21 block -5.4
O=C([O-])c1ccccc1-[n+]1c(-c2ccccc2)cc(-c2ccccc2)cc1-c1ccccc1	Kir21 block -4.6 (no result: M18AAP inhibitor, FID counter)
Cn1ccnc1COc1ccc(C=O)cc1	none
COc1ccccc1OCC(=O)Nc1ccc(S(=O)(=O)Nc2onc(C)c2C)cc1	none
CC1CCC(C(C)C)C(OCC(O)CNC(C)c2ccccc2)C1 (configuration not stated)	none
O=[N+]([O-])c1ccc(N/N=C/c2cccs2)nc1	none (no result: M18AAP inhibitor, FID counter)
Cc1ccccc1C(=O)Nc1ccnn1C1CCN(C(=O)c2cnsn2)CC1	none
CC1c2ccsc2CCN1S(=O)(=O)c1cccs1 (configuration not stated)	Kir21 block -6.2
Nc1nc(N2CCN(c3cccc(Cl)c3)CC2)n[nH]1	none
Cc1ccccc1N=C(NO)c1nonc1N	M18AAP inhibitor 29
CCOCCCNCC(O)c1ccccc1 (configuration not stated)	none
O=C(Nc1ccccc1)c1nnsc1S(=O)c1ccc(Cl)cc1 (configuration not stated)	none
O=c1c2ccccc2sn1-c1cc(S(=O)(=O)N2CCOCC2)ccc1N1CCOCC1	M18AAP inhibitor 31
N=C1/C(=C/c2coc3ccccc3c2=O)C(=O)N=C2SC(c3ccco3)=NN12	M18AAP inhibitor 29
COc1cccc(C(c2nnnn2CS(=O)(=O)c2ccc(C)cc2)N2CCN(C)CC2)c1OC (configuration not stated)	FID counter 41
COc1cc(C(=O)N2CCCCCCC2)ccc1OC1CCN(C(C)=O)CC1	none
CC(=O)Nc1nc(C)c(-c2csc(Nc3ccc(O)cc3)n2)s1	M18AAP inhibitor 28 (no result: Rce1 inhib, Kir21 block)
N#Cc1ccsc1NC(=O)CN1CCN(c2ccccc2)CC1	none
COC(=O)c1[nH]c2ccc(C)cc2c1NS(=O)(=O)c1ccc(F)cc1	Kir21 block -5.3
N#Cc1cc2c(N)c(C(=O)Nc3ccccc3)sc2nc1N	none
Cc1ccc(N(C(=O)CNC(=O)c2ccco2)C(C(=O)NC2CCCCC2)c2ccncc2)cc1F (configuration not stated)	none
O=C(COC(=O)CCc1ccccc1)NC1CCS(=O)(=O)C1 (configuration not stated)	none (no result: M18AAP inhibitor, FID counter)
Cc1ccc(S(=O)(=O)N2CCC(=O)N(CCOCc3cccc(F)c3)CC2)cc1	none
COc1ccc(C[C@H]2CN3C(=NC[C@@H]3C(C)C)N2C[C@H](C)NC(=O)c2ccc(C)c(Br)c2)cc1	Kir21 block -7.9
CC(NS(=O)(=O)OCC(Cl)(Cl)Cl)c1ccc(Br)cc1 (configuration not stated)	Kir21 block -7.1
COc1cccc(NC(=O)Cn2c3ccc(F)cc3c3nc4n(c(=O)c32)CCCS4)c1	none
CC(C)Cn1c(SCC(=O)c2ccc(Cl)s2)nnc1-c1ccco1	Kir21 block -9.37
Cc1ccc(C(=O)c2c3ccc(C(F)(F)F)cc3[n+]([O-])n2CCCC(N)=O)cc1	Rce1 inhib active (no result: M18AAP inhibitor, FID counter)
O=C(NNS(=O)(=O)c1ccc(Br)cc1)c1ccccc1-n1cccc1	none
CCCn1cc(S(=O)(=O)c2ccccc2)c(=O)c2cc(F)c(N3CCN(C)CC3)cc21	none
NC(=S)N/N=C/c1ccc(-c2ccc([N+](=O)[O-])cc2)o1	M18AAP inhibitor 42
COc1ccc(CCN(C)Cc2cccc3ccccc23)cc1OC	none
COc1ccc(C(=O)/C=C2\Sc3ccccc3N2C)cc1	none
CC(=O)OC1=C(O)C(=O)c2ccccc2C1=O	Rce1 inhib active (no result: M18AAP inhibitor, FID counter)
O=C(c1nnsc1S(=O)c1ccc(Cl)cc1)N1CCOCC1 (configuration not stated)	Kir21 block -7
COc1ccc2c(c1)C(=NNc1ccc(C(=O)O)cc1)c1cc(OC)ccc1-2	none
CC(C)(C)c1nnc(N/N=C/c2ccccc2O)n(N)c1=O	M18AAP inhibitor 52
CCCCCCOC(=O)C[N+](C)(C)CCOC1CC2CCC1(C)C2(C)C (configuration not stated)	Kir21 block -7.7
C[C@]12C=CC(=O)C=C1CC[C@@H]1[C@@H]2[C@@H](O)C[C@@]2(C)[C@H]1CC[C@]2(O)C(=O)CO	none
CNCc1ccccc1Sc1ccc(OC)cc1	none
COc1ccccc1CNCC(O)(c1ccc(Cl)cc1)c1ccc(Cl)cc1	none
Cc1cccc(C)c1OCC(=O)Nc1ncn[nH]1	M18AAP inhibitor 29
